Laboratory results published in PubChem BioAssay (EPA / NIEHS).
Several values for one entry are separate records, joined by “and”; a condition that tells them apart may be missing. Equal entries are not always repeated. Results filed as inconclusive are left out. The source holds several records for some structures; these can differ, active in one and inactive in another. Activity calls are given as the source filed them. Rule for the calls, unless noted: active = hit-call score of the fitted dose curve at least 0.9, where 1 is the maximum; inactive = score below 0.9.

Columns and labels:
[1] = ATG_GAL4_TRANS: Attagene TRANS-FACTORIAL HepG2 Assay for GAL4 (Internal Marker) (AID 2282976; active = hit-call score of the fitted dose curve at least 0.9, where 1 is the maximum); conditions: HepG2 Attagene TRANS GAL4 internal marker reporter
Method in brief: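 RT-PCR/capillary electrophoresis readout of reporter mRNA. HepG2, transient MRTU transfection (GAL4-UAS reporters), 24 h compound exposure. Background-control endpoint, positive direction vs DMSO baseline.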

[2] = molecular target: Glucocorticoid receptor (Homo sapiens) (UniProt P04150); experiment: ATG_GR_TRANS: Attagene TRANS-FACTORIAL HepG2 Assay for human Glucocorticoid Receptor (GR) (AID 2282978; active = hit-call score of the fitted dose curve at least 0.9, where 1 is the maximum;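 note: activators score as hits since higher reporter transcript over DMSO is fitted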); conditions: HepG2 Attagene TRANS GR reporter, mRNA transcription
Chain of Glucocorticoid receptor (Homo sapiens) (P04150 whole entry, looked up, the tested form may be a part): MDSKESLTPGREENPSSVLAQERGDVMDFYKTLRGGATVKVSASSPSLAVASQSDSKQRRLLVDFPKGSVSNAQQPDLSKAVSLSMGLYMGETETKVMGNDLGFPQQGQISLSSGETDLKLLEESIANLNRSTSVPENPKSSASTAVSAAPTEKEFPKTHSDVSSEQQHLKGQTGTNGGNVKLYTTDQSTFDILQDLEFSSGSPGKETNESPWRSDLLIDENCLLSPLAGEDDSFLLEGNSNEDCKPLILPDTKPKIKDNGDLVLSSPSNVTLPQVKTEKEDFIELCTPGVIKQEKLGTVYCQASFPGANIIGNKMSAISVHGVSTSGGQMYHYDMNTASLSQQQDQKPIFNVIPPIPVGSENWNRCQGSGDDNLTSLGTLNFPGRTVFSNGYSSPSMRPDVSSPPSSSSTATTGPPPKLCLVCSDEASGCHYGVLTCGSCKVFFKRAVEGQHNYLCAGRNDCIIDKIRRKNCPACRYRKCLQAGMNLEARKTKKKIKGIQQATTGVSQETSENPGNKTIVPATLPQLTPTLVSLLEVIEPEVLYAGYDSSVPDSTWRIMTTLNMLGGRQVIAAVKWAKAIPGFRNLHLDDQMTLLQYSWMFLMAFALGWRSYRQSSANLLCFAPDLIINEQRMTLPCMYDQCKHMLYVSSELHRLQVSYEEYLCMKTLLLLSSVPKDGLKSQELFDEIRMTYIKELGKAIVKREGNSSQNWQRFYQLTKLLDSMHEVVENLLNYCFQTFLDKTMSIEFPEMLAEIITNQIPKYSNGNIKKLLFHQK
Method in brief: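 HepG2 transient transfection, multiple reporter units, GAL4-UAS under NR-GAL4 chimera control. 24 h treatment. Reporter mRNA by RT-PCR/CE fluorescence, DMSO as negative control.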

[3] = molecular target: Hepatocyte nuclear factor 4-alpha (Homo sapiens) (UniProt P41235); experiment: ATG_HNF4a_TRANS: Attagene TRANS-FACTORIAL HepG2 Assay for human Hepatocyte Nuclear Factor 4 alpha (HNF4a) (AID 2282982; active = hit-call score of the fitted dose curve at least 0.9, where 1 is the maximum); conditions: HepG2 HNF4a transactivation reporter, mRNA readout
Chain of Hepatocyte nuclear factor 4-alpha (Homo sapiens) (P41235 whole entry, looked up, the tested form may be a part): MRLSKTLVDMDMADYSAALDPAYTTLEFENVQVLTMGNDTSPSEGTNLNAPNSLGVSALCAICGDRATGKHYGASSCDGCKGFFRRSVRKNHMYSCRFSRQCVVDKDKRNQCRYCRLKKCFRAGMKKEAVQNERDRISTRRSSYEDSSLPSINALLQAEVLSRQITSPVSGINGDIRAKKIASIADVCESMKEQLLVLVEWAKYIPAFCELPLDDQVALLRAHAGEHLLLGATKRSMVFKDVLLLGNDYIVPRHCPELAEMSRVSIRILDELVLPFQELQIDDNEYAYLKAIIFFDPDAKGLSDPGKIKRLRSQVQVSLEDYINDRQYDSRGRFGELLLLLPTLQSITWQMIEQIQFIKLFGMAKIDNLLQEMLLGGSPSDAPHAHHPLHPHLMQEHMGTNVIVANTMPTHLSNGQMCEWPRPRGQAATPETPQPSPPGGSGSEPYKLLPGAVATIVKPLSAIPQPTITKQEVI
Method in brief: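 Endpoint reflects transcriptional activation of a GAL4-UAS reporter by an HNF4a-GAL4 chimera in transfected HepG2 cells, 24 h post-dosing. Fluorescence from RT-PCR products separated by capillary electrophoresis; DMSO baseline.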

[4] = ATG_M_06_TRANS: Attagene TRANS-FACTORIAL HepG2 Assay for M06 Transcription Factor (Internal Marker) (AID 2282983; active = hit-call score of the fitted dose curve at least 0.9, where 1 is the maximum); conditions: HepG2 Attagene TRANS M06 internal marker reporter
Method in brief: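 Read-out: fluorescent reporter cDNA fragments resolved by capillary electrophoresis after RT-PCR and HpaI cut. Source cells were HepG2 carrying transfected multi-reporter GAL4 constructs, dosed 24 h. Increase over DMSO control analysed.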

[5] = ATG_M_32_TRANS: Attagene TRANS-FACTORIAL HepG2 Assay for M32 Transcription Factor (Internal Marker) (AID 2282984; active = hit-call score of the fitted dose curve at least 0.9, where 1 is the maximum;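 note: transcript level of a background control reporter unit measured by RT-PCR and capillary electrophoresis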); conditions: HepG2 Attagene TRANS M32 internal marker reporter
Method in brief: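 Internal-marker readout from a multiplexed transcription reporter panel. HepG2 cells were transfected with GAL4-UAS reporter units, treated 24 hours, and reporter transcript levels determined by fluorescence after RT-PCR and capillary separation.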

[6] = molecular target: Nuclear receptor subfamily 4 group A member 2 (Homo sapiens) (UniProt P43354); experiment: ATG_NURR1_TRANS: Attagene TRANS-FACTORIAL HepG2 Assay for human Nuclear Receptor Related Protein 1 (NURR1) (AID 2282985; active = hit-call score of the fitted dose curve at least 0.9, where 1 is the maximum); conditions: HepG2 Attagene TRANS reporter, mRNA readout
Chain of Nuclear receptor subfamily 4 group A member 2 (Homo sapiens) (P43354 whole entry, looked up): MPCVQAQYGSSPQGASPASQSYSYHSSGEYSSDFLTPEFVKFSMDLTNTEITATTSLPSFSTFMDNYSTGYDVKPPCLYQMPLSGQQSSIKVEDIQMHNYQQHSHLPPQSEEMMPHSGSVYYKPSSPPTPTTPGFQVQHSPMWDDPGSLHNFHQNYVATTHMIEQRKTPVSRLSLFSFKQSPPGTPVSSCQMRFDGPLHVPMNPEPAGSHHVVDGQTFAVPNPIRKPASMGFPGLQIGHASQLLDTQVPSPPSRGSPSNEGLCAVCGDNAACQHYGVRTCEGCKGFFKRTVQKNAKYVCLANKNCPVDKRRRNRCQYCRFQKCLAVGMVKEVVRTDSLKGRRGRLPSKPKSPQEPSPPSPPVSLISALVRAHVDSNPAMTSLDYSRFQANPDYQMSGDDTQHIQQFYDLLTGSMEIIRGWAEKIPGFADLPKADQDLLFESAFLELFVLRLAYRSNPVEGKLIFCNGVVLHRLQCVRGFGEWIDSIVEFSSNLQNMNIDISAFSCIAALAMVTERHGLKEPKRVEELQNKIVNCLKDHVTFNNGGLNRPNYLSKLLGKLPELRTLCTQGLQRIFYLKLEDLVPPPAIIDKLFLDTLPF
Method in brief: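 Endpoint: reporter mRNA increase relative to DMSO. HepG2 cells transfected with reporter units, treated 24 h; RNA processed by RT-PCR, labelling, HpaI digestion and capillary electrophoresis.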

[7] = molecular target: Transcriptional activator Myb (Homo sapiens) (UniProt P10242); experiment: ATG_Myb_CIS: Attagene CIS-FACTORIAL HepG2 Assay for human Myeloblastosis (Myb) Proto-Oncogene Transcription Factor (AID 2282986); conditions: HepG2 Attagene CIS-FACTORIAL Myb reporter transcription; actives raise or lower the signal
Chain of Transcriptional activator Myb (Homo sapiens) (P10242 whole entry, looked up): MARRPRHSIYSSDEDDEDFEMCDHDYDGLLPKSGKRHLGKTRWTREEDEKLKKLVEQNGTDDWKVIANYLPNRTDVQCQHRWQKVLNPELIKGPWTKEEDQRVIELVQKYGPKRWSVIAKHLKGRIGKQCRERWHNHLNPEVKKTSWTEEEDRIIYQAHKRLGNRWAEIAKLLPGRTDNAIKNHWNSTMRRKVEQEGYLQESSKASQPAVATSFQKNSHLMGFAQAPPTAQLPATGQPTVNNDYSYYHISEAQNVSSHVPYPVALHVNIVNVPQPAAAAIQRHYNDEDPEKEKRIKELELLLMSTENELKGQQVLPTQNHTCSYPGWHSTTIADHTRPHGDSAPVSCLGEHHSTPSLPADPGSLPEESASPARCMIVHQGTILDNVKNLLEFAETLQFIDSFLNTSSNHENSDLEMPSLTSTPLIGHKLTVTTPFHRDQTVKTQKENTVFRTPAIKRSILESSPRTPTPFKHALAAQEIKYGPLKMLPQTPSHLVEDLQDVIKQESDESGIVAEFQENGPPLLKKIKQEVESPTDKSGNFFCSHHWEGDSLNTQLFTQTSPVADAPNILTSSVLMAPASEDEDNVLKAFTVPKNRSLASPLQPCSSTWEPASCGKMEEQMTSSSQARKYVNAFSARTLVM
Method in brief: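 Multiplexed cis-reporter system in HepG2: transient transfection, 24 h treatment, mRNA readout by RT-PCR and capillary electrophoresis. Both increases and decreases are scored versus DMSO negative control.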

[8] = molecular target: Nuclear respiratory factor 1 (Homo sapiens) (UniProt Q16656); experiment: ATG_NRF1_CIS: Attagene CIS-FACTORIAL HepG2 Assay for human Nuclear Respiratory Factor 1 (NRF1) Orphan Gene (AID 2282987); conditions: HepG2 NRF1 cis-element reporter, Attagene multiplex; actives raise or lower the signal
Chain of Nuclear respiratory factor 1 (Homo sapiens) (Q16656 whole entry, looked up): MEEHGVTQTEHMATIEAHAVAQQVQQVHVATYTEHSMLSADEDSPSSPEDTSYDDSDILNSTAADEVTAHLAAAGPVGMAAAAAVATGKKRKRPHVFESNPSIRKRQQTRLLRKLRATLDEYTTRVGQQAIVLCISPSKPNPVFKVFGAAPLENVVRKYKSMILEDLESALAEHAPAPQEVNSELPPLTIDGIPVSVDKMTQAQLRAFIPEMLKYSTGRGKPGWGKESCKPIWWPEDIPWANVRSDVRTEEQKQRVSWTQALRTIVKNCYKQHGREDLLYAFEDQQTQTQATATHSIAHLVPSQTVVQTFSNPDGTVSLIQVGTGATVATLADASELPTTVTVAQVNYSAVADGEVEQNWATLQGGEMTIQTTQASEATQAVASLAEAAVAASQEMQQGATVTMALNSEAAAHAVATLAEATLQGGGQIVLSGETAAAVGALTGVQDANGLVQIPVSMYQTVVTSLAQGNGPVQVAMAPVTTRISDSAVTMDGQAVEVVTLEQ
Method in brief: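 Endogenous factor activity was captured via cis-element-driven reporter transcripts in HepG2 cells. Following 24 h chemical treatment, transcripts were quantified by RT-PCR and capillary electrophoresis.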

[9] = ATG_NFI_CIS: Attagene CIS-FACTORIAL HepG2 Assay for human Nuclear Factor I (NFI) (AID 2282989); conditions: HepG2 cis-regulatory reporter, NFI response element transcription; actives raise or lower the signal
Method in brief: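 Cells: human liver HepG2, transiently transfected with promoter-regulated reporter transcription units. Exposure 24 h. Detection: fluorescent RT-PCR products separated by capillary electrophoresis, normalised to DMSO negative control.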

[10] = molecular target: Myc proto-oncogene protein (Homo sapiens) (UniProt P01106); experiment: ATG_Myc_CIS: Attagene CIS-FACTORIAL HepG2 Assay for human Myelocytomatosis (Myc) Proto-Oncogene Transcription Factor (AID 2282990); conditions: HepG2, Attagene cis-reporter transcription factor activity; actives raise or lower the signal
Chain of Myc proto-oncogene protein (Homo sapiens) (P01106 whole entry, looked up): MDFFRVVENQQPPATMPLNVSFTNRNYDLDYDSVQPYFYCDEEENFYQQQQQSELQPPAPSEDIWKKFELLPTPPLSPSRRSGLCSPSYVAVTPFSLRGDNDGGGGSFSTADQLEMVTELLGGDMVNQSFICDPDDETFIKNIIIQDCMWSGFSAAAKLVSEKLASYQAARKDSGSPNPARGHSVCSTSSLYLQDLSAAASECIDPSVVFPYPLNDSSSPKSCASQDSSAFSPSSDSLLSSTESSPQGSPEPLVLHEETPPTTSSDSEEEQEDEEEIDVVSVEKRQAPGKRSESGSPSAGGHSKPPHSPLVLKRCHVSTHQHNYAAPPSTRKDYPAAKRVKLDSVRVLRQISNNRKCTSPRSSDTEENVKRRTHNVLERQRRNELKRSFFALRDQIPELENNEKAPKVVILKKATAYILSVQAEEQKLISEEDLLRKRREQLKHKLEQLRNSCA
Method in brief: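 Transiently transfected HepG2 cells bearing cis-promoter reporter units for endogenous transcription factors; 24 h exposure. Reporter mRNA measured by RT-PCR, 6-FAM primer extension, HpaI cut and capillary electrophoresis; bidirectional fit relative to DMSO.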

[11] = ATG_NRF2_ARE_CIS: Attagene CIS-FACTORIAL HepG2 Assay for human Nuclear Factor Erythroid 2 Related Factor 2 (NFR2) response to Antioxidant Response Elements (ARE) (AID 2282992); conditions: HepG2 Attagene ARE/NRF2 reporter, transcription factor activity; actives raise or lower the signal;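 for AC50: reporter mRNA level measured by RT-PCR and capillary electrophoresis fluorescence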
Method in brief: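 Endogenous transcription factor activity in human liver HepG2 cells is tracked via a cis-element-driven reporter within a multiplexed set. mRNA induction is read by RT-PCR and capillary electrophoresis after 24 h, with DMSO as baseline.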

[12] = ATG_Oct_MLP_CIS: Attagene CIS-FACTORIAL HepG2 Assay for human Octamer-Binding Transcription Factor (Oct) (AID 2282993); conditions: HepG2 Attagene cis-factorial Oct reporter, mRNA; actives raise or lower the signal
Method in brief: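 HepG2, transient MRTU transfection, cis promoter elements; 24 h dosing; RT-PCR/CE fluorescence read-out of reporter mRNA; fit both directions vs DMSO.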

[13] = molecular target: Cellular tumor antigen p53 (Homo sapiens) (UniProt P04637); experiment: ATG_p53_CIS: Attagene CIS-FACTORIAL HepG2 Assay for human p53 Transcription Factor (AID 2282994); conditions: HepG2 p53 cis-element reporter, Attagene mRNA; actives raise or lower the signal
Chain of Cellular tumor antigen p53 (Homo sapiens) (P04637 whole entry, looked up, the tested form may be a part): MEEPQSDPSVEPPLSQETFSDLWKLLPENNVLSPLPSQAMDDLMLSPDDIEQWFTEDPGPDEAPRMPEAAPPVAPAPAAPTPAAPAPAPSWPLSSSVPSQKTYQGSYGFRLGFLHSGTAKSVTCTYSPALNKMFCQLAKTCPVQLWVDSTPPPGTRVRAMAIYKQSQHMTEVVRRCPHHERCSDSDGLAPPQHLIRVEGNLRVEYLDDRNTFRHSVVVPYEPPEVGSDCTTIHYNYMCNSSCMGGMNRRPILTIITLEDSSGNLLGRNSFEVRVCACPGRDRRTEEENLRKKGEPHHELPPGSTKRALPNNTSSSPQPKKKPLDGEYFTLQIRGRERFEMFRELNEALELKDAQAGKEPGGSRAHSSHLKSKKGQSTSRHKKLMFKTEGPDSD
Method in brief: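 Steps: transfect HepG2 with multiplexed cis reporter constructs; dose chemicals 24 h; extract RNA, reverse-transcribe, PCR-amplify reporter sequences; FAM-label, HpaI-digest, resolve fragments by CE. Activity fitted both directions relative to DMSO.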

[14] = BSK_3C_uPAR: BioMAP Diversity Plus: 3C Assay for Urokinase-type plasminogen activator receptor (uPAR) Biomarker Activity (AID 2282998); conditions: BioMAP 3C HUVEC, uPAR biomarker ELISA; actives raise or lower the signal
Method in brief: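 A multiplexed primary-cell system built on human umbilical vein endothelium was used, with chemical present for 24 h before reading. Cell-surface uPAR was detected by ELISA; signal change in either direction counted against DMSO.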

[15] = molecular target: Estrogen-related receptor gamma (Homo sapiens) (UniProt P62508); experiment: ATG_ERRg_TRANS: Attagene TRANS-FACTORIAL HepG2 Assay for human Estrogen-Related Receptor gamma (ERRg) (AID 2282977; active = hit-call score of the fitted dose curve at least 0.9, where 1 is the maximum;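 note: hits increase reporter signal over DMSO so potencies reflect activators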); conditions: HepG2 Attagene TRANS reporter, ERRg transactivation
Method in brief: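 Exogenous NR-Gal4 chimera activity measured as reporter transcript induction after 24 h in transiently transfected HepG2 cells. RNA reverse-transcribed, PCR-amplified, 6-FAM-labelled and resolved by capillary electrophoresis; increase over DMSO baseline.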

[16] = molecular target: Bile acid receptor (Homo sapiens) (UniProt Q96RI1); experiment: ATG_FXR_TRANS: Attagene TRANS-FACTORIAL HepG2 Assay for Farnesoid X Receptor (FXR) (AID 2282979; active = hit-call score of the fitted dose curve at least 0.9, where 1 is the maximum;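 note: hits raise reporter mRNA above DMSO so AC50 marks FXR activation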); conditions: HepG2 Attagene TRANS FXR-GAL4 reporter transcription
Method in brief: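 Read-out: fluorescent reporter transcripts quantified by capillary electrophoresis after RT-PCR of total RNA. Source cells were HepG2 transiently carrying chimeric NR-GAL4 plus GAL4-UAS reporter units, dosed 24 h. Activity fitted upward relative to DMSO baseline.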

[17] = molecular target: Oxysterols receptor LXR-alpha (Homo sapiens) (UniProt Q13133); experiment: ATG_LXRa_TRANS: Attagene TRANS-FACTORIAL HepG2 Assay for human Liver X Receptor alpha (LXRa) (AID 2282980; active = hit-call score of the fitted dose curve at least 0.9, where 1 is the maximum); conditions: HepG2 Attagene TRANS reporter, LXRa transactivation
Chain of Oxysterols receptor LXR-alpha (Homo sapiens) (Q13133 whole entry, looked up, the tested form may be a part): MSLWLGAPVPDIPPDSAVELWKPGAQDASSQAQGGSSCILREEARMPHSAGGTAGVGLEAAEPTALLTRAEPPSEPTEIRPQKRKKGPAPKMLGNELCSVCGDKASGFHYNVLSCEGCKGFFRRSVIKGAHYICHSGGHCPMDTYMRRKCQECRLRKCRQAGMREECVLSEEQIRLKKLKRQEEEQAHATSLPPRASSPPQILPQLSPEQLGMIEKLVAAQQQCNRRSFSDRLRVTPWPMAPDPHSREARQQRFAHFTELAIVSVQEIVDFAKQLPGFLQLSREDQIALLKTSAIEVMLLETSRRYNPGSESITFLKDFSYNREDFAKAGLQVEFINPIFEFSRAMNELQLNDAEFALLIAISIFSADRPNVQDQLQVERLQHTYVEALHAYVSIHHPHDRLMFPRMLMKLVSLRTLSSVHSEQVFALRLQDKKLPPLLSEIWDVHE
Method in brief: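 Read-out: reporter transcript levels by RT-PCR plus capillary electrophoresis, fluorescence intensity. Transiently transfected HepG2, exogenous NR-GAL4 chimera, GAL4-UAS reporters; 24 h compound exposure. Activity = increase over DMSO negative control.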

[18] = molecular target: Oxysterols receptor LXR-beta (Homo sapiens) (UniProt P55055); experiment: ATG_LXRb_TRANS: Attagene TRANS-FACTORIAL HepG2 Assay for human Liver X Receptor beta (LXRb) (AID 2282981; active = hit-call score of the fitted dose curve at least 0.9, where 1 is the maximum); conditions: HepG2 Attagene TRANS GAL4-LXRb reporter, mRNA
Chain of Oxysterols receptor LXR-beta (Homo sapiens) (P55055 whole entry, looked up, the tested form may be a part): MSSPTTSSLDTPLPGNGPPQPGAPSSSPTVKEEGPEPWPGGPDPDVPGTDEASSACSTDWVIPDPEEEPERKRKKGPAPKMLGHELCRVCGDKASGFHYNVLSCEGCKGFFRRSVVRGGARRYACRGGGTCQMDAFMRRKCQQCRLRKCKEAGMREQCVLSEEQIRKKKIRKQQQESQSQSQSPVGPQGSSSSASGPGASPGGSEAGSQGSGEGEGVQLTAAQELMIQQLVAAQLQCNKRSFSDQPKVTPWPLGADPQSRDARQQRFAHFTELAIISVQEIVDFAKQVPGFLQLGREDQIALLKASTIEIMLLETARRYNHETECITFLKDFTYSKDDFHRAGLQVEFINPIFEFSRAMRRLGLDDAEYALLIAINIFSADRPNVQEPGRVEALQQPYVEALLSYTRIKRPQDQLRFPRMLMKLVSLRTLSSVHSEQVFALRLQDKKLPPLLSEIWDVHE
Method in brief: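 Multiplexed reporter assay, HepG2, 24 h dosing. Fluorescence of labelled RT-PCR products after capillary electrophoresis gives transcript level; positive fitting direction relative to DMSO.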

[19] = ATG_NF_kB_CIS: Attagene CIS-FACTORIAL HepG2 Assay for human Nuclear Factor Kappa B (NF-kB) (AID 2282991); conditions: HepG2 Attagene cis-factorial NF-kB reporter mRNA; actives raise or lower the signal
Method in brief: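 After 24 h compound incubation, transfected HepG2 cells yield total RNA; reporter cDNA is PCR-amplified, end-labelled with 6-FAM, HpaI-digested and analysed on a genetic analyser. Endogenous factor activity, DMSO-referenced bidirectional fit.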

Measured: AC50

O=C(O)COc1ccc(Cl)cc1Cl
not listed: [15] | [16] | [17] | [18] | [19]
inactive: all other assays above

CCN(CC)C(=O)SCc1ccc(Cl)cc1
active: [11] 6.08 µM | [12] 25 µM
not listed: [1] | [4]
inactive: all other assays above

OCCOc1ccccc1
not listed: [1] | [3] | [4] | [16] | [19]
inactive: all other assays above

Oc1ccc(Cl)cc1Cc1ccccc1
inactive: [1] | [2] | [17] | [18] | [3] | [4] | [5] | [6] | [7] | [8] | [9] | [10] | [19] | [11] | [12] | [13]
active: [2] 33.6 µM | [6] 14.7 µM | [7] 15.2 µM | [9] 13.1 µM | [10] 6.37 µM | [19] 16.7 µM | [11] 8.4 µM [middle of 9 runs] | [12] 6.94 µM and 8.1 µM and 14.8 µM | [14] 29.2 µM [middle of 7 runs]
